SW480 rereplic = DNA re-replication induction in SW480 cells | SW480 DNA re-replication, Hoechst DNA content imaging, 48 h | Potency, µM (titrated, usually from 46.1 µM), without a hit: top-dose re-replication activation, usual class: activators | 340,000 tested, 1.8% active | AID 624297; also: % of control where 0% means no effect; nearly all actives have a fitted effect of over 55% in size
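Readout is total intensity of Hoechst-stained nuclei, excited at 405 nm and collected at 500-530 nm. Compound treatment lasted 48 hr at 37 C in 5% CO2 before staining.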
MCF10A rereplic = inducers of DNA re-replication in MCF 10A breast cells; MCF 10A DNA re-replication, Hoechst nuclear intensity, 48 h; 350,000 tested, 2.9% active; Potency, µM (doses to about 46.1 µM), inactives show top-dose activity, positive = re-replication, usual class: activators; also: % of control where 0% means no effect; nearly all actives have a fitted effect of over 50% in size
VP16 counter = Gal4-VP16 reporter inhibition counter-screen | Drosophila S2 Gal4-VP16 UAS-luciferase, luminescence, 20 h | Potency, µM (top dose mostly 53.6 µM), without a hit: at the highest dose activity, negative = inhibition, hits mostly inhibitors | 310,000 tested, 3.5% active | AID 2546;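 also: Gal4-VP16 expression switched on by copper sulfate through the metallothionein promoter; % is scaled to controls: 0 for no effect and ±100 for the full control effect; nearly all actives have a fitted effect of over 50% in size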
RORg inh = inhibitors of mouse ROR gamma transcriptional activity; Drosophila S2 Gal4-RORgamma UAS-luciferase reporter, 20 h; Potency, µM (series often up to 53.6 µM), without a hit: at the highest dose activity change, negative = inhibition, actives largely listed as inhibitors; 310,000 tested, 5.4% active; AID 2551; also: % is scaled to controls: 0 for no effect and ±100 for the full control effect; nearly all actives have a fitted effect of over 60% in size
Target sequence (P51450 whole entry, looked up, the tested form may be a part): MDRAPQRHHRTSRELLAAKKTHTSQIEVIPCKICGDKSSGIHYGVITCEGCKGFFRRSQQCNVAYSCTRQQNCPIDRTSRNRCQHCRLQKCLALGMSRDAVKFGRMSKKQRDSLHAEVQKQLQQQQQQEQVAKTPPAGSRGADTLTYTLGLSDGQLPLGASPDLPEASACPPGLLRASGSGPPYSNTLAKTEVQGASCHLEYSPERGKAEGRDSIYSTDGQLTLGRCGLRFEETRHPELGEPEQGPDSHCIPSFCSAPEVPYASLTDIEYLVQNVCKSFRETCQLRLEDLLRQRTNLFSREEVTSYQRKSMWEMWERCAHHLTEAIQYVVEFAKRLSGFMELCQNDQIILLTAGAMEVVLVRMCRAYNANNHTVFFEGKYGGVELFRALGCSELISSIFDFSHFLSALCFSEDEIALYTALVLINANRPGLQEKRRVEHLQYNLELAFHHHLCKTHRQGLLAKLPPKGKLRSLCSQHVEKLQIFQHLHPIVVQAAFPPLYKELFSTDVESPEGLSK
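Drosophila Schneider cells stably carrying a metallothionein-driven Gal4 DBD–ROR gamma fusion and a UAS-Photinus luciferase reporter were exposed to compound for 1 hr, then induced with copper sulfate (700 uM final) for 20 hr at ambient temperature before luminescence reading.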
ELG1 repair inh = blocks ELG1-dependent DNA repair in HEK293T cells; AID 504467; 330,000 tested, 2.3% active; Potency, µM (series often up to 46.1 µM), for the others: at the top dose activity change, negative = inhibition, hits mostly inhibitors; HEK293T ELG1-luciferase reporter, luminescence, 16 h; DNA damage induced by 5-fluorouridine; also: % is scaled to controls: 0 for no effect and ±100 for the full control effect; nearly all actives have a fitted effect of over 55% in size
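Quantitative HTS, concentration-response format. 2,000 cells/well co-treated with 5-fluorouridine and compound, 16 hr in 5% CO2 at 37 °C; ONE-Glo luminescence read after 30 min.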
* = called active by the depositor; [ ] = another dose, or the depositor's remark. Only some compounds are listed: those with a hit (about 10% of all), similar ones and a draw of the others. Calls follow the shape of the dose curve; as a rule, active = well fitted curve in the direction sought with a large enough effect; inconclusive = small, poorly fitted or top-dose-only effect, or another doubt; inactive = no such curve, though single readings can be large; an effect the other way counts as inactive or inconclusive. Potency is read from the fitted curve at half-maximal effect.

Results for COC(=O)CCN(Cc1ccco1)S(=O)(=O)c1ccc(F)cc1Br ?
VP16 counter: 18%; RORg inh: -23%

Results for CCC1(C)Cc2ccccc2-c2nc(NN)[nH]c(=O)c21 (stereo unspecified) ?
SW480 rereplic: -13%; MCF10A rereplic: 8%; VP16 counter: inconclusive; RORg inh: 16µM*; ELG1 repair inh: 4%

How did Nc1nc2ccccc2n1/N=C/c1ccc(-c2ccccc2)o1 do in these assays?
SW480 rereplic: inconclusive; MCF10A rereplic: inconclusive; VP16 counter: inconclusive; RORg inh: 7.9µM*; ELG1 repair inh: inconclusive

What do the screens show for `O=C(Nc1nc(-c2ccccc2)cs1)c1ccc2c(=O)n3c(nc2c1)CCCCC3`?
SW480 rereplic: -7%; MCF10A rereplic: 18µM*; VP16 counter: inconclusive; RORg inh: inconclusive; ELG1 repair inh: 3.7µM*

How did N#Cc1cn(-c2cccc(C(F)(F)F)c2)c(=O)[nH]c1=O do in these assays?
SW480 rereplic: -4%; MCF10A rereplic: -1%; VP16 counter: -9%; RORg inh: -15%; ELG1 repair inh: -4%

How did Cc1cc(NC(=O)Nc2ccc(OCc3ccccc3)cc2)n(C)n1 do in these assays?
SW480 rereplic: -6%; MCF10A rereplic: -1%; VP16 counter: -9%; RORg inh: 2%; ELG1 repair inh: 5%

How did C=CCNc1nc(NCCO)nc(N2CCCC2)n1 do in these assays?
SW480 rereplic: -6%; MCF10A rereplic: -2%; VP16 counter: 4%; RORg inh: -39%; ELG1 repair inh: 6%

How did O=C(c1ccccc1)C1OC1C(=O)c1ccccc1 (stereo unspecified) do in these assays?
SW480 rereplic: 15µM*; MCF10A rereplic: 9.2µM*

How did O=C(c1cc(C(F)(F)F)cc(C(F)(F)F)c1)N1CCC2(CCCN(c3ccncc3)C2)CC1 do in these assays?
VP16 counter: 11%; RORg inh: 4%

How did CSc1nc(Oc2ccc3ccccc3c2)c2sccc2n1 do in these assays?
SW480 rereplic: 21µM*; MCF10A rereplic: inconclusive; VP16 counter: -20%; RORg inh: 8%; ELG1 repair inh: -12%

How did Cc1ccc(C(=O)Nc2ncc(C)s2)s1 do in these assays?
SW480 rereplic: 7%; MCF10A rereplic: 3%; VP16 counter: inconclusive; RORg inh: 7.1µM*; ELG1 repair inh: inconclusive

How did CCCCn1cnc2c(oc3nc4c(cc32)CCCC4)c1=O do in these assays?
SW480 rereplic: inconclusive; MCF10A rereplic: -6%; VP16 counter: inconclusive; RORg inh: 10µM*; ELG1 repair inh: inconclusive

Results for O=C(c1cc([N+](=O)[O-])ccc1Cl)N1CCc2ccccc21 ?
SW480 rereplic: -9%; MCF10A rereplic: 0%; VP16 counter: 3%; RORg inh: 11%; ELG1 repair inh: -2%

How did Cc1cc(C)nc(NC(=S)NC(=O)c2ccccc2F)n1 do in these assays?
SW480 rereplic: -53%; MCF10A rereplic: -11%

How did Cc1oc2c(c(=O)c1C)C(=O)CC(c1ccccc1)C2 (stereo unspecified) do in these assays?
SW480 rereplic: -1%; MCF10A rereplic: 9%; VP16 counter: -11%; RORg inh: -1%; ELG1 repair inh: -1%

What do the screens show for `Oc1ccccc1-c1cc(C(F)(F)C(F)F)nc(-c2ccccc2)n1`?
SW480 rereplic: 16%; MCF10A rereplic: inconclusive; VP16 counter: -6%; RORg inh: -35%; ELG1 repair inh: 10%

How did CC(=O)c1ccc(OCCCC(=O)Nc2ccc3c(c2)OCCO3)cc1 do in these assays?
SW480 rereplic: -7%; MCF10A rereplic: 8%; ELG1 repair inh: inconclusive

Results for CCN1CCN(S(=O)(=O)c2ccc(Cl)c(C(=O)N(C)Cc3ccc(Cl)cc3Cl)c2)CC1 ?
SW480 rereplic: inconclusive; MCF10A rereplic: inconclusive; VP16 counter: -2%; RORg inh: 30%; ELG1 repair inh: inconclusive

Results for CC(CCc1ccccc1)NC(=O)C(=O)c1c[nH]c2ccccc12 (stereo unspecified) ?
SW480 rereplic: 24%; MCF10A rereplic: 10µM*; VP16 counter: -14%; RORg inh: -12%; ELG1 repair inh: -2%

Results for COc1ccc(C2C(C#N)=C(N)Oc3c2ccc2cccnc32)cc1OC (stereo unspecified) ?
SW480 rereplic: 1.6µM*; MCF10A rereplic: 4.6µM*; VP16 counter: inconclusive; RORg inh: inconclusive; ELG1 repair inh: 2%

How did NS(=O)(=O)c1ccc(NC(=S)Nc2ccn(Cc3cccc4ccccc34)n2)cc1 do in these assays?
SW480 rereplic: inconclusive; MCF10A rereplic: -3%; VP16 counter: inconclusive; RORg inh: 10µM*; ELG1 repair inh: 21µM*

How did COc1ccc(NC(=S)NC2CCCCC2)cn1 do in these assays?
SW480 rereplic: 0%; MCF10A rereplic: -5%; VP16 counter: inconclusive; RORg inh: 13µM*; ELG1 repair inh: inconclusive

Results for CCCOc1ccc(NC(=O)c2cc3cc(C)ccc3[nH]2)cc1 ?
SW480 rereplic: inconclusive; MCF10A rereplic: 6%; VP16 counter: -9%; RORg inh: -10%; ELG1 repair inh: 14%

What do the screens show for `COc1cccc(-c2cc3c(=O)n(-c4ccccc4)c(=S)[nH]c3s2)c1`?
SW480 rereplic: -1%; MCF10A rereplic: 16%; VP16 counter: 2.5µM*; RORg inh: 0.89µM*; ELG1 repair inh: inconclusive

How did CC[C@H]1C(c2ccccc2)=NN(c2ccccc2)[C@@H]1CO do in these assays?
VP16 counter: inconclusive; RORg inh: -14%

Results for C[C@H](CO)N1C[C@H](C)[C@@H](CN(C)Cc2ccc(-c3ccccc3)cc2)Oc2c(NC(=O)Nc3ccc4c(c3)OCO4)cccc2C1=O ?
SW480 rereplic: -9%; MCF10A rereplic: inconclusive; ELG1 repair inh: 23µM*

Results for OCC(CO)(CO)N=Cc1cc(Br)ccc1O ?
SW480 rereplic: 2%; MCF10A rereplic: 3%; VP16 counter: -4%; RORg inh: -24%; ELG1 repair inh: -1%

How did CCN(CC)CCP(=O)(c1ccccc1)c1ccccc1 do in these assays?
SW480 rereplic: inconclusive; MCF10A rereplic: 9.2µM*; VP16 counter: -3%; RORg inh: -23%; ELG1 repair inh: 13%

What do the screens show for `COc1ccc(/C=C/C(=O)c2cc(F)ccc2OC(=O)c2ccccc2C)cc1OC`?
SW480 rereplic: 1.2µM*; MCF10A rereplic: 1.2µM*; VP16 counter: inconclusive; RORg inh: inconclusive; ELG1 repair inh: -10%

Results for c1ccc(-c2nc3ccccc3[nH]2)nc1 ?
SW480 rereplic: 21%; MCF10A rereplic: -23%; VP16 counter: 6.3µM*; RORg inh: 5.6µM*; ELG1 repair inh: inconclusive

Screens from PubChem BioAssay.
